hgDAF-12 ag: activates the H. glycines DAF-12 receptor ligand-binding domain. HEK293 GAL4-hgDAF12 UAS-luciferase reporter, agonist luminescence; normalized to butyrate control. activation, % at 6.8 µM. hit rate 1.8% among 370,000;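 active = activation above a cutoff set at the mean of all screened compounds plus 3 SD, cut at about 10% in these data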;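 note: 0% = DMSO wells and 100% = sodium butyrate wells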
SMARCA2 act: activators of SMARCA2 function | MG213 cells, MMTV-luciferase reporter, dexamethasone, overnight | activation, % at 9.1 µM | hit rate 1% among 370,000 | AID 652017; in the data active = activation above about 7.8%;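 note: 0% = vehicle wells and 100% = reference activator wells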
hcDAF12 agonist: activates DAF-12 receptor from parasite H. contortus; HEK293 hcDAF-12 lit1-tk-luc reporter, luminescence; 0% DMSO, 100% Δ7-dafachronic acid; activation, % at 6.8 µM; hit rate 1.4% among 370,000; AID 652067;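 active = activation above the mean of all tested compounds plus 3 SD, cut at about 5.5% in these data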;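 note: 100% = response to 3 µM Δ7-dafachronic acid high control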
DAX1 inh-1: inhibitors of human orphan nuclear receptor DAX1 (NR0B1); P51843; HEK293 Gal4-DAX1 luciferase reporter, luminescence; inhibition, % at 6.75 µM; hit rate 0.99% among 340,000;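 active = inhibition above the mean over all tested compounds plus 3 SD, cut at about 4.2% in these data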;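 note: 0% = DAX1-transfected cells with DMSO and 100% = empty-vector control cells with DMSO; inhibition shows as a rise in luminescence from relieved DAX1 repression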
Target sequence (P51843 207-470 limits assumed): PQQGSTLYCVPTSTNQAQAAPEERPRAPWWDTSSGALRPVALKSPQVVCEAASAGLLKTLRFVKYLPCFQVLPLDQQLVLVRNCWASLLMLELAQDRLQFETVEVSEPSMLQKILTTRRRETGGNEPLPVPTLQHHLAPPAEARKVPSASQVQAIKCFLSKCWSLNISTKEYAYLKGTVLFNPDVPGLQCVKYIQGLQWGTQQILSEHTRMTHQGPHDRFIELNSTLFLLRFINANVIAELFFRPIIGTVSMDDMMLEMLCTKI
ssDAF12 agonist: activators of S. stercoralis DAF-12 nuclear receptor | HEK293 ssDAF-12/GRIP1 lit1-tk-luc reporter, luminescence; % of 3 µM dafachronic acid response | activation, % at 6.8 µM | hit rate 1% among 370,000;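 active = activation above the mean over all tested compounds plus 3 SD, cut at about 0.9% in these data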;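 note: 0% = DMSO-only wells and 100% = 3 µM delta7-dafachronic acid wells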
DAX1 inh-2: blocks DAX1 repression of SF-1 activated StAR promoter. inhibition, % at 6.8 µM. HEK293T StAR-luciferase reporter, SF-1/DAX-1 repression relief. hit rate 1.1% among 370,000;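 active = inhibition above the mean over all tested compounds plus 3 SD, cut at about 3.6% in these data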;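 note: 0% = DAX-1 cells with DMSO and 100% = cells lacking DAX-1 with DMSO; higher inhibition means more luminescence from relief of DAX-1 repression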
Active calls of the source: *; x = not tested or not shown. Compounds with a hit are over-represented: about 4.8% of the library has one in this group of screens.

SMILES | hgDAF-12 ag | SMARCA2 act | hcDAF12 agonist | DAX1 inh-1 | ssDAF12 agonist | DAX1 inh-2
Cc1ccc(O)c(/C=N/NC(=O)c2[nH]ncc2Br)c1 | 2.4 | 3.6 | 6.2* | 1.6 | -0.7 | 0.2
Cc1cc(C(=O)COC(=O)C23CC4CC(CC(O)(C4)C2)C3)c(C)n1C | 10.8* | -0.5 | 5.1 | 4.5* | 0.8 | 2.8
COc1ccccc1Cc1c(-c2ccco2)nc2c3ccccc3ccn12 | 6.7 | 6.4 | 5.7* | x | 0.6 | 0.7
C#CCNC(=O)C[C@H]1C[C@@]2(C(=O)OC)C(=C[C@H](COCc3ccccc3)O[C@@H]2C)N(CCCCCCCC)C1=O | -0.7 | -3.5 | -2.9 | x | -1.6 | 0.1
Cc1ccc(C(=O)N(CCN2CCCCC2)CC2CCCN(C3CCCC3)C2)s1 (stereo not drawn) | 7.4 | 2.8 | 2.8 | 0.3 | -0.2 | 4.4*
O=C(Nc1ccc2c(c1)OCO2)c1cnn2cccnc12 | 10.0 | 6.1 | 5.7* | 1.9 | -1.2 | 3.3
Cn1c(NCc2cccs2)nc2ccccc21 | 8.0 | 0.1 | 6.1* | 1.7 | 1.7* | 1.2
C[C@H]1C(=O)[C@]23C[C@H]1CC[C@H]2[C@]1(C)[C@@H](O)CC[C@@](C)(C(=O)O)[C@H]1C[C@@H]3O | 2.6 | -1.9 | 0.5 | x | 0.2 | -1.6
CCc1ccccc1NC(=O)c1ccc(NCCc2ccccc2)c([N+](=O)[O-])c1 | -0.1 | -2.5 | -1.7 | 4.4* | -1.2 | 0.9
CC(C)(C)n1ncc2c(=O)n(CC(=O)c3ccc(Cl)cc3)cnc21 | 11.6* | 5.2 | 2.9 | 2.3 | -0.3 | 2.3
CC(=O)Nc1cccc(NC(=O)Nc2ccc(F)cc2F)c1 | 3.6 | 2.3 | -2.3 | -0.3 | 1.3* | -0.5
Cc1ccc(-n2nc(C)c(=O)c(-c3ccccc3)c2NC(=O)c2cccs2)cc1 | 0.3 | -0.3 | -2.3 | 5.5* | -0.9 | -0.2
O=C(CSc1ncccn1)NC1CCCC1 | 0.3 | -0.9 | 1.6 | -0.6 | -0.4 | -0.3
Cc1cc(C(=O)CN2C(=O)C3CC=CCC3C2=O)c(C)n1-c1ccccc1 (stereo not drawn) | 10.7* | 2.2 | 4.8 | 1.1 | -0.7 | 2.1
COC(=O)c1[nH]c2cc(OC)ccc2c1NC(=O)c1c(F)cccc1F | 0.6 | -1.1 | -2.2 | 0.0 | -1.7 | -0.7
COc1ccc(C2Nc3cccc4cccc(c34)N2)cc1Br | 2.4 | -1.2 | 5.0 | -0.8 | 1.1* | -0.1
C/C(=N\NC(=O)c1ccccc1O)c1ccc(Br)s1 | 10.9* | 4.6 | -0.5 | -0.1 | -1.1 | 1.1
COc1ccc(N2CCN(C(=O)CSc3nnc(-c4cccnc4)n3-c3ccc(F)cc3)CC2)cc1 | -3.4 | 7.9* | -3.1 | -0.8 | -1.9 | -0.1
O=Cc1ccc(OCc2ccccn2)cc1 | 11.1* | 0.8 | 1.2 | 1.0 | -1.0 | 0.2
CCCNC(=O)CCn1nc(-c2ccc(Cl)cc2)c2ccccc2c1=O | 4.4 | -2.3 | -1.6 | 5.4* | -2.0 | 0.1
Cn1nc(-c2ccc(Cl)cc2)c2cc(C(=O)N3CCCC3)sc21 | -0.4 | -1.0 | 3.5 | -1.7 | -0.2 | 0.4
Cc1ccn2cc(-c3cccc(NC(=O)C(C)C)c3)nc2c1 | 7.2 | 3.4 | 2.6 | 0.3 | -1.0 | 0.9
O=C(NC1CC1)c1ccc2c(Cl)c3c(nc2c1)CCCC3 | 10.8* | 0.3 | -0.5 | -1.4 | -2.0 | 0.0
O=C(CN(Cc1ccc(F)cc1)C(=O)CCC(=O)Nc1nccs1)NCc1ccccc1 | 2.1 | -3.6 | -3.0 | -0.5 | -1.3 | 0.0
S=C1NCN(Cc2ccccc2)CN1 | -0.3 | -1.8 | -1.1 | -0.7 | -1.9 | 0.0
SMILES | hgDAF-12 ag | SMARCA2 act | hcDAF12 agonist | DAX1 inh-1 | ssDAF12 agonist | DAX1 inh-2
Cc1noc(C)c1COc1ccc(C(=O)N2CCN(c3ccccn3)CC2)cc1 | -1.4 | 0.9 | -0.4 | 0.3 | -0.9 | -1.2
CCc1ccc(C(=O)Nc2cc(C)on2)o1 | 7.7 | 1.9 | 1.5 | 0.7 | -0.4 | 0.9
N=c1ccn(O)cc1CCc1ccccc1 | -0.1 | 3.0 | 2.1 | 5.8* | -1.7 | 1.8
CSCCC(c1nc2ccccc2[nH]1)n1c(/C=C/c2ccc(F)c(F)c2)nc2ccccc21 (stereo not drawn) | 8.3 | 1.6 | 3.4 | x | 0.9* | 3.2
O=C(Nc1ccc2c(c1)OCO2)Nc1ccc(Cl)cc1Cl | 6.7 | 1.9 | 0.6 | -0.7 | -1.1 | 1.2
Cc1cccc(C)c1NC(=S)/C(=C(\[O-])c1cccs1)[n+]1ccccc1 | 2.3 | -1.8 | 5.8* | -0.3 | 0.1 | -0.5
COC(=O)[C@]1(CC(C)C)N[C@H](c2ccc(-c3cccc(Cl)c3)cc2)[C@@H]2C(=O)N(C)C(=O)[C@@H]21 | 1.1 | -0.9 | -0.5 | 0.0 | -0.4 | 0.8
CN(C(=O)CSc1nc2ccccc2c(=O)n1-c1ccccc1F)C1CCS(=O)(=O)C1 (stereo not drawn) | -2.9 | -5.4 | 0.8 | -0.9 | 0.9* | -1.0
O=C(CNC(=O)c1ccccc1Br)NCC(c1ccco1)N1CCCCC1 (stereo not drawn) | 1.4 | -0.2 | -1.0 | -1.1 | -1.1 | 1.2
Cc1cccnc1NC(=O)Nc1ccc(Cl)cc1 | 7.1 | 5.1 | 2.8 | 4.3* | 0.3 | 1.0
O=C(CCNC(=O)C1CCN(S(=O)(=O)c2ccc(F)cc2)CC1)NCc1ccccn1 | -0.5 | -2.9 | -1.1 | 0.5 | -1.3 | 1.2
CSc1nsc2nc(=O)c(/C=C3\C(C)=Nc4ccccc43)c(N)n12 | 5.9 | -1.8 | 4.6 | 1.9 | 0.9* | 0.9
CCOc1ccc(CCN2C(=S)N([C@@H](Cc3ccccc3)CN3CCC[C@@H]3CN3C(=S)NC[C@@H]3CC(C)C)C[C@@H]2Cc2ccccc2)cc1 | -0.2 | 2.9 | -0.5 | x | -1.5 | -0.3
COc1cccc(-c2cc3nc4c(c(NCC(C)(C)CN(C)C)n3n2)CCCC4)c1 | 6.1 | -3.1 | -0.5 | 4.3* | -2.0 | 2.0
CN(C)C=NC(=O)/C(C#N)=C/c1ccccc1 | -0.3 | -1.7 | 1.3 | -0.2 | -0.5 | 0.2
CCOC(=O)C1CC2CC(C1)CN(C(=O)C1CCCCC1)C2 (stereo not drawn) | -3.2 | -0.9 | -1.1 | 0.2 | -0.3 | 0.3
CCn1c(=O)[nH]c2ccccc2c1=O | -3.0 | -0.1 | 0.3 | 0.6 | -1.1 | 0.5
CS(=O)(=O)c1ccc2nc(NC(=O)c3cccc([N+](=O)[O-])c3)sc2c1 | 10.7* | 2.7 | 3.3 | 0.9 | 0.1 | -0.1
COc1cccc(CNC(=O)c2ccc(NC(=O)CC3SC(N4CCCC4)=NC3=O)cc2)c1 (stereo not drawn) | 1.2 | -3.1 | -0.5 | 0.1 | -2.0 | -1.7
COC(=O)C1=C(C)Nc2ccc(C)cc2S1 | 5.3 | 0.2 | 2.0 | 4.2* | 0.1 | 1.2
Cc1cn(CC(=O)NCCNc2ccc([N+](=O)[O-])cn2)c(=O)[nH]c1=O | 2.1 | -4.2 | 0.0 | 1.0 | -0.8 | -0.2
CC(=O)Oc1ccc(C(=O)Nc2ccccc2C(=O)Nc2cccc(C(=O)O)c2)cc1 | 0.6 | 1.6 | -1.4 | 5.4* | -1.0 | 0.2
Cc1c(C(=O)N2CCc3ccccc3C2)sc2nc(-c3ccccc3)cn12 | 1.0 | 0.4 | -1.3 | -0.9 | -0.8 | 0.2
